The values below come from PubChem BioAssay (NCI).

This is part of a sample that, as a whole, favours compounds with a hit. Of some 83,000 tested, about 20% had one in any assay.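 Single-concentration screen, 48 h exposure, 96-well plates. Endpoint: percent growth. Below 10 = active.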 Unmarked numbers belong to inactive results. Active and inactive are the calls of the source.

Test systems include T-47D breast; BT-549 breast; MDA-MB-435 melanoma; SW-620 colon; MCF7 breast; HCT-116 colon; HCC-2998 colon; KM12 colon.
Common to all, as to experiment: NCI-60 one-dose screen, 48 h (100 = growth as untreated, 0 = no growth, -100 = all killed)
Holding throughout (details): 10 µM unless noted

For the compound `O=C(NCCNc1nccc(-c2c(-c3cccc(O)c3)nc3sccn23)n1)c1cc(N2CCOCC2)cc(C(F)(F)F)c1`, the growth in the experiment on T-47D breast was 77.7%; with BT-549 breast it was 84.8%; in the experiment on MDA-MB-435 melanoma, 34.7%; with SW-620 colon it was 126%; with MCF7 breast it was 85.4%; with HCT-116 colon, 78.8%. Also, the growth in the experiment on HCC-2998 colon was 109%; with KM12 colon, 97.3%.
`CO[C@H]1/C=C/C=C/C=C/C[C@H](OC(=O)[C@@H](C)NC(=O)C2CCCCC2)[C@H](C)[C@@H](O)/C(C)=C\CCC2=CC(=O)C=C(NC(=O)C1)C2=O`: the growth is -15.1% (active) with T-47D breast; -19.6% (active) in the experiment with BT-549 breast; -29.1% (active) in the experiment on MDA-MB-435 melanoma; 2.69% (active) in the experiment with SW-620 colon; -11% (active) with MCF7 breast; -18.4% (active) in the experiment on HCT-116 colon. Besides, the growth in the experiment on HCC-2998 colon is -19.2% (active); with KM12 colon, -9.05% (active).
On to `CC(C)Cn1cnc2c3ccccc3nc(NCn3nc(-c4cc(Cl)cc(Cl)c4Cl)oc3=S)c21`, for which the growth in the experiment on T-47D breast was 94.4%; with BT-549 breast it was 97.5%; with MDA-MB-435 melanoma it was 91.4%; with SW-620 colon, 117%; in the experiment with MCF7 breast, 96.2%; in the experiment with HCT-116 colon, 79.3%. The growth with HCC-2998 colon is 97.4%; in the experiment on KM12 colon, 99.7%.
Consider `Cc1ccc(-c2cn3cc([N+](=O)[O-])ccc3n2)cc1`, for which the growth with T-47D breast is 46.6%; in the experiment with BT-549 breast, 53.9%; with MDA-MB-435 melanoma, 70.8%; in the experiment with SW-620 colon, 100%; in the experiment with MCF7 breast, 34.8%; with HCT-116 colon, 70.3%. Moreover, the growth in the experiment with HCC-2998 colon is 88%; in the experiment with KM12 colon, 91.4%.
Regarding `O=C(Nc1ccccc1F)Nc1ccccc1Cl`, the growth in the experiment with T-47D breast is 72.5%; in the experiment with BT-549 breast it was 85.7%; in the experiment with MDA-MB-435 melanoma it was 97.4%; with SW-620 colon it was 96.2%; in the experiment with MCF7 breast, 90.5%; in the experiment with HCT-116 colon, 101%. The growth with HCC-2998 colon was 99.2%; with KM12 colon, 83.5%.
`COc1ccc(-c2nnc(SCC(=O)N3CCN(c4cc5c(cc4F)c(=O)c(C(=O)O)cn5C4CC4)CC3)o2)cc1OC`: the growth in the experiment with T-47D breast was 70.7%; in the experiment on BT-549 breast, 69.1%; in the experiment with MDA-MB-435 melanoma, 100%; in the experiment with SW-620 colon, 96.2%; in the experiment with MCF7 breast, 83.6%; with HCT-116 colon, 55.3%. For the same compound, the growth in the experiment on HCC-2998 colon is 108%; with KM12 colon, 99.4%.
Consider `O=C(Nc1ccccc1Cl)c1c[nH]c(=O)c(-c2ccc(N3CCCOC4(CC4)C3)cc2)c1`, for which the growth in the experiment on T-47D breast is 31.5%; with BT-549 breast, 56.3%; in the experiment with MDA-MB-435 melanoma, 56.4%; in the experiment with SW-620 colon, 78.1%; with MCF7 breast it was 40%; in the experiment with HCT-116 colon, 42.4%. The figures for the growth in the experiment on HCC-2998 colon and in the experiment on KM12 colon were 67.5% and 74.3%, respectively.
`O=c1c2ccccc2sc2c(NCCN3CCOCC3)nc3ccccc3c12`: the growth in the experiment on T-47D breast was 52.2%; in the experiment with BT-549 breast, 73.7%; in the experiment with MDA-MB-435 melanoma, 70.1%; with SW-620 colon, 18%; with MCF7 breast it was 43.7%; in the experiment with HCT-116 colon, 42.5%. The growth is 54.2% in the experiment with HCC-2998 colon and 30% with KM12 colon.
For `COc1ccc(-c2cnc(-c3ccc(F)cc3)[nH]2)cc1`, the growth in the experiment with T-47D breast is 86.9%; with BT-549 breast, 314%; with MDA-MB-435 melanoma, -6.97% (active); with SW-620 colon it was 18.6%; with MCF7 breast, 26.3%; with HCT-116 colon, -68.8% (active). For the same compound, the results for the growth with HCC-2998 colon and in the experiment on KM12 colon were -10% (active) and 30.6%, respectively.
For `O=c1cc(Cl)[nH]c(=O)[nH]1`, the growth in the experiment on T-47D breast is 95.1%; in the experiment on BT-549 breast, 103%; in the experiment on MDA-MB-435 melanoma it was 111%; in the experiment on SW-620 colon it was 106%; in the experiment with MCF7 breast it was 92.5%; in the experiment on HCT-116 colon, 101%. For the same compound, the growth in the experiment with HCC-2998 colon is 93.5%; with KM12 colon, 105%.
On to `O=C(Nc1ccc(Cl)c(Cl)c1)Nc1ccc(Cl)c([N+](=O)[O-])c1`, for which the growth was -2.12% (active) in the experiment with T-47D breast; -9.25% (active) in the experiment with BT-549 breast; 7.8% (active) in the experiment on MDA-MB-435 melanoma; 9.66% (active) in the experiment with SW-620 colon; 0.367% (active) in the experiment with MCF7 breast; 1.83% (active) with HCT-116 colon. The growth with HCC-2998 colon was 2.28% (active); in the experiment with KM12 colon, 2.33% (active).
For the compound `COC(=O)CCCNS(=O)(=O)c1cc(C(=O)Nc2ccc(NC(=O)c3cc(S(=O)(=O)NCCCC(=O)OC)c(O)c(O)c3O)cc2)c(O)c(O)c1O`, the growth is 97.2% in the experiment on T-47D breast; 99.4% in the experiment on BT-549 breast; 1.35% (active) in the experiment on MDA-MB-435 melanoma; 95.8% in the experiment with SW-620 colon; 73.7% in the experiment on MCF7 breast; 76.9% with HCT-116 colon. The growth with HCC-2998 colon is 93.4%; in the experiment with KM12 colon it was 96%.
In the case of `COc1ccc(-c2nn(-c3cccc(Cl)c3)cc2-c2cc(-c3ccc(Br)cc3)[nH]c(=O)c2C#N)cc1`, the growth in the experiment on T-47D breast was 70.8%; in the experiment with BT-549 breast it was 66.3%; in the experiment with MDA-MB-435 melanoma it was 94.4%; in the experiment on SW-620 colon, 73.5%; in the experiment with MCF7 breast, 65%; with HCT-116 colon it was 79.7%. Moreover, the growth was 98.4% in the experiment on HCC-2998 colon and 91.8% in the experiment on KM12 colon.
Consider `COc1ccc(C2=NN(C(=O)COc3ccc(Cl)cc3)C(O)(c3cc(F)c(Cl)cc3Cl)C2)cc1` (stereo not given), for which the growth in the experiment with T-47D breast is 95.3%; with BT-549 breast, 115%; in the experiment with MDA-MB-435 melanoma it was 91.7%; with SW-620 colon, 100%; with MCF7 breast, 96.3%; with HCT-116 colon it was 86.4%. Besides, the growth with HCC-2998 colon is 104%; in the experiment with KM12 colon, 89.1%.
In the case of `NC(CCCC(N)C(=O)c1ccccc1)C(=O)O` (stereo not given), the growth was 89.9% in the experiment with T-47D breast; 104% in the experiment on BT-549 breast; 105% in the experiment with MDA-MB-435 melanoma; 110% in the experiment on SW-620 colon; 91.2% in the experiment with MCF7 breast; 99.2% in the experiment on HCT-116 colon. Further, the figures for the growth in the experiment with HCC-2998 colon and with KM12 colon were 103% and 101%, respectively.
